Of roughly 8,800 targets only a part is listed; those with a hit were picked by preference. About 0.5% of all pairs of compound and target were hits.

UniProt O60244, sequence (O60244 whole entry, looked up): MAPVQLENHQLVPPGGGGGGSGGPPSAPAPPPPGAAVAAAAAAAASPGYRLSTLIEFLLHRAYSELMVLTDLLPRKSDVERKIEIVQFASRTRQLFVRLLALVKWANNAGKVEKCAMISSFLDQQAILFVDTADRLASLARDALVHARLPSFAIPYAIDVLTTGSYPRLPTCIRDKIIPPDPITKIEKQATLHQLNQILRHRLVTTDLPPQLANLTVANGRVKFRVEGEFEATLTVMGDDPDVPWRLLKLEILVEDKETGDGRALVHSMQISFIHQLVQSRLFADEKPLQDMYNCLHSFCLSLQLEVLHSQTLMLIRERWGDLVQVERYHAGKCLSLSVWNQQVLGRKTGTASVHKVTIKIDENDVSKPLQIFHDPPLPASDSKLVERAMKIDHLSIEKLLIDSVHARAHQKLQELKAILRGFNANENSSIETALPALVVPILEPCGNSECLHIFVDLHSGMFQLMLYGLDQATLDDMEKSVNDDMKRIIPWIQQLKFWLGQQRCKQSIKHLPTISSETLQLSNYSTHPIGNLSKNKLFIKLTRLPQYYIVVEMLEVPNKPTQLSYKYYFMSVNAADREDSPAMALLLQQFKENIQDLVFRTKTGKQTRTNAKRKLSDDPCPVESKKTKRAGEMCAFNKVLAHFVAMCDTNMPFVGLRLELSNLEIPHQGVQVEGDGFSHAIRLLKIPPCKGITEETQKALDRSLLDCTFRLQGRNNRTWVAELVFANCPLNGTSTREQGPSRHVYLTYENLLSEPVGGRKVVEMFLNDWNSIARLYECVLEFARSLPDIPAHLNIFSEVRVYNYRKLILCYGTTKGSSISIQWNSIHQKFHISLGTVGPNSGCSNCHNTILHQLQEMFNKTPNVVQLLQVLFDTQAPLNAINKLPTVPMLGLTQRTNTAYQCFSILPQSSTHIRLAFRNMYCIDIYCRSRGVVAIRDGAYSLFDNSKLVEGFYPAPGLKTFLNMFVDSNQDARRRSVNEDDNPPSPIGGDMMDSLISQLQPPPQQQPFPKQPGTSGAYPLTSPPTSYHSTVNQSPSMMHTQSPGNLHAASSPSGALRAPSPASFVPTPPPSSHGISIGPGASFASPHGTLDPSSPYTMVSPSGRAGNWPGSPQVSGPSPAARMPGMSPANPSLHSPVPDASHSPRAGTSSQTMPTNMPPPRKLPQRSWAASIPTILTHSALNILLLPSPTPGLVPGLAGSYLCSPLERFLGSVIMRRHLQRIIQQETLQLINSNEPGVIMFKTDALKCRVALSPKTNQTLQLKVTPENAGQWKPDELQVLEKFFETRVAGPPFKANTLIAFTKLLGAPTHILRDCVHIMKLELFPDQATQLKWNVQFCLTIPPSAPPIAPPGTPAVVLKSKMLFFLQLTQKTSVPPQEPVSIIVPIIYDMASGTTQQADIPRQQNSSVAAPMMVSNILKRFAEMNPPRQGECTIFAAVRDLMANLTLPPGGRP
UniProt Q53G59, sequence (Q53G59 whole entry, looked up): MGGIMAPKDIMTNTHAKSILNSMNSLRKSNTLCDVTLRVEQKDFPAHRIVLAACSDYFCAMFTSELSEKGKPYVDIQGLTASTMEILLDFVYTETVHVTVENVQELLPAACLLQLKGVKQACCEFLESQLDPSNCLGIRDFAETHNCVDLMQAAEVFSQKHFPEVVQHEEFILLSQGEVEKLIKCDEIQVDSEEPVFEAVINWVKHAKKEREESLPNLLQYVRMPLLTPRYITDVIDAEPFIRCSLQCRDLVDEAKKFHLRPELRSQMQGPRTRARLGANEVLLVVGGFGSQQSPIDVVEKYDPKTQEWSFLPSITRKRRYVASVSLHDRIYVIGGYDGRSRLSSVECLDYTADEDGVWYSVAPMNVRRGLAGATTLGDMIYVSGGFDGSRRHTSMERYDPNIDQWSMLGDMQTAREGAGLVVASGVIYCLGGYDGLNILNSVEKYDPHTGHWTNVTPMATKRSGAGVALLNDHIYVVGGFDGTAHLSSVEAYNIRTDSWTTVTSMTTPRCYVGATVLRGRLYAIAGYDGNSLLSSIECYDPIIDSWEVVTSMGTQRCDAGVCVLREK
UniProt Q9Y2E5, sequence (Q9Y2E5 whole entry, looked up): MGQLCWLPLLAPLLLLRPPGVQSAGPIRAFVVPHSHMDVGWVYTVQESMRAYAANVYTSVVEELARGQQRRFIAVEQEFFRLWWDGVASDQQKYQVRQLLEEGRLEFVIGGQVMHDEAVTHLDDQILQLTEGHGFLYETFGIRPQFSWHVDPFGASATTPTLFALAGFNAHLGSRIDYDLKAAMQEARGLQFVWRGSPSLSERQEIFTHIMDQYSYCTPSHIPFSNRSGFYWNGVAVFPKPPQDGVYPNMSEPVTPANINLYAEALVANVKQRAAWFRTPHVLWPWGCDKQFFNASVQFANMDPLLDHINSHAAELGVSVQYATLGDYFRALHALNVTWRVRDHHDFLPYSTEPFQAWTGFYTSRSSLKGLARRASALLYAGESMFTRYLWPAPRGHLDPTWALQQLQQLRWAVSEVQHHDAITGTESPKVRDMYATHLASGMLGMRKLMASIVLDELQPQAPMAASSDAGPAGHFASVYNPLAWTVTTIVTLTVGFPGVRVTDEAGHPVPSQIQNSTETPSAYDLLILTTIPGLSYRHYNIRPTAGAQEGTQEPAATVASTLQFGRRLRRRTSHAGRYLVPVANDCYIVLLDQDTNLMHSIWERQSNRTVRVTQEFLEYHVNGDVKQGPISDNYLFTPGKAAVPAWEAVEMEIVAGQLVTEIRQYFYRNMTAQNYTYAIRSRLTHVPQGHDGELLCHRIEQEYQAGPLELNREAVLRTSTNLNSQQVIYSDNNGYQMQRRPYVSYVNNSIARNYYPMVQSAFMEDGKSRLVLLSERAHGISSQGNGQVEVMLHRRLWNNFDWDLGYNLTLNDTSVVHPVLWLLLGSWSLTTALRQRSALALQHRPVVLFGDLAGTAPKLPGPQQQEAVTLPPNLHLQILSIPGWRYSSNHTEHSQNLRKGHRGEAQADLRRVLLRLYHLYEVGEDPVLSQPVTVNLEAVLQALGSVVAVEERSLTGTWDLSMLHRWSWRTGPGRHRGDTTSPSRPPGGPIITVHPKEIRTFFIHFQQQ
UniProt P48449, sequence (P48449 whole entry, looked up): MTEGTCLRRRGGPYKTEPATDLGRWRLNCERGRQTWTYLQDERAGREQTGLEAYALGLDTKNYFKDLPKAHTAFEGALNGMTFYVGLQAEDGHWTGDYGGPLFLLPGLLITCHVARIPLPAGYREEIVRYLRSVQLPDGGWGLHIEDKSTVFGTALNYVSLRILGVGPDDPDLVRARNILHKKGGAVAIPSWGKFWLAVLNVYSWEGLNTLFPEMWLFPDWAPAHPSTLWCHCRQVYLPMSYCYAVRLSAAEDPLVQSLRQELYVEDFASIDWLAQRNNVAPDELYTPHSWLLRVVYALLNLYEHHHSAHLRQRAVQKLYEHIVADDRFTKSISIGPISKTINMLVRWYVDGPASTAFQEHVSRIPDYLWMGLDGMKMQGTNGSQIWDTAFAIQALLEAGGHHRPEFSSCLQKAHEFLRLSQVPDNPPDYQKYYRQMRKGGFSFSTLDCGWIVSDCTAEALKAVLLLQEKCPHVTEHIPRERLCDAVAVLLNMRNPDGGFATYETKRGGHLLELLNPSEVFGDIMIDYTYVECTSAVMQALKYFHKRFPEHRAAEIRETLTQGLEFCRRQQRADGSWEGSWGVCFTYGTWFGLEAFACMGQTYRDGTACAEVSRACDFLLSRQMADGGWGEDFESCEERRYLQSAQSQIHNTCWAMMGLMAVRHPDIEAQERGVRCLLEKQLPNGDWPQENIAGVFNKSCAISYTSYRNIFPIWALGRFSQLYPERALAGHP
UniProt Q9Y4K4, sequence (Q9Y4K4 whole entry, looked up): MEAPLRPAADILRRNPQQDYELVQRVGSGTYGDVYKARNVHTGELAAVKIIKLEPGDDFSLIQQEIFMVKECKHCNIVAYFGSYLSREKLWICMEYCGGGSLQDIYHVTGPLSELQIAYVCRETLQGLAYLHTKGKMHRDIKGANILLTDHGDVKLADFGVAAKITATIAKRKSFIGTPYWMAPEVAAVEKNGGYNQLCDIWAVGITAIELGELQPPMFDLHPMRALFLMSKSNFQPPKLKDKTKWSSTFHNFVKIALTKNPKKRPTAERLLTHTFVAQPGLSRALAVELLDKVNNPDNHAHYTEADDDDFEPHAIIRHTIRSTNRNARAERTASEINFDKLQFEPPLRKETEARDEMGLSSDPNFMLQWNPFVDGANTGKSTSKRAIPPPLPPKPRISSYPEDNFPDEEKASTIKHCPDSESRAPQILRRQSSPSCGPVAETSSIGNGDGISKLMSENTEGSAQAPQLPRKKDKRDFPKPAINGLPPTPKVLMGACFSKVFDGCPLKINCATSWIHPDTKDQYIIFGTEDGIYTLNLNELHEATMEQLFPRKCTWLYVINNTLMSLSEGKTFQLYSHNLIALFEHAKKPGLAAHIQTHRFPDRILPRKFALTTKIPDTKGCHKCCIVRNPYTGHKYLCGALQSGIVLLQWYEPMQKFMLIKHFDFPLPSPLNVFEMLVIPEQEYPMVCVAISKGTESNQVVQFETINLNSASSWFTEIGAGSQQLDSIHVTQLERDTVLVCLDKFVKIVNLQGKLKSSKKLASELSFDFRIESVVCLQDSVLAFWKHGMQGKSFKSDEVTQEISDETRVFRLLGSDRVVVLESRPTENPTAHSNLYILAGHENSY
UniProt A9UHW6, sequence (A9UHW6 whole entry, looked up): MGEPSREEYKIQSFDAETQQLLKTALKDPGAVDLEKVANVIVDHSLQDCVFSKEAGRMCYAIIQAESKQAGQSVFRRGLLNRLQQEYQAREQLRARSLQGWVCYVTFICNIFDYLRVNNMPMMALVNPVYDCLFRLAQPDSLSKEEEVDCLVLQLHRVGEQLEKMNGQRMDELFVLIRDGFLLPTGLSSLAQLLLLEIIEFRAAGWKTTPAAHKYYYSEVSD
UniProt O15243, sequence (O15243 whole entry, looked up): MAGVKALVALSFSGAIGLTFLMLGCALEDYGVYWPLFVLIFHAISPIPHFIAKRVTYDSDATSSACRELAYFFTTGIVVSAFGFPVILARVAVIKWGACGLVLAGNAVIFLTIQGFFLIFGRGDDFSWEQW

Compound in this assay: CC1=CC=C(C=C1)SC2=C3C=C(SC3=CN=C2)C(=O)N
Put plainly: log2 fold change, soluble protein after heating vs DMSO (PISA); higher = thermal stabilisation; K562 lysate, 10 uM; active = over 0.2 and 3.5 SD of the protein, either way, in both replicates (recomputed). The gist of the method: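 Log-two fold change in thermal stability relative to solvent controls is reported from duplicates. For each sample, crude K562 extract from dounce-homogenised pellets in PBS pH 7.4 with 1 mM MgCl2, at 1 mg/mL protein, was treated with 10 μM compound for 30 min. Aliquots heated for 3 min across 48°C-58°C were pooled, brought to 0.5% NP-40 at 4°C and cleared at 21,000xg for 90 min. The supernatant was quantified by TMTpro 16plex LC-MS/MS with channel sums equalised.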
For MCMBP isoform 2 (UniProt Q9BTE3), the log2 fold change was 0.005 (inactive).

Regarding MAP4K5 (UniProt Q9Y4K4), the log2 fold change was 0.025 (inactive). For the target MACO1 (UniProt Q8N5G2), the log2 fold change was 0.095 (inactive). The result for LEPROT (UniProt O15243) reads 0 (inactive). Turning to KLHL12 isoform 2 (UniProt Q53G59), the log2 fold change is 0.007 (inactive). The result for LSS (UniProt P48449) reads -0.065 (inactive); that for KIF4B (UniProt Q2VIQ3), -0.036 (inactive). Take MRPL27 (UniProt Q9P0M9): the log2 fold change was 0.079 (inactive). For MED25 isoform 3 (UniProt Q71SY5), the log2 fold change is 0.025 (inactive).

Take MAP7D3 (UniProt Q8IWC1): the log2 fold change was -0.039 (inactive). On to MITD1 (UniProt Q8WV92), for which the log2 fold change was -0.027 (inactive). On to MED14 (UniProt O60244), for which the log2 fold change is 0.018 (inactive). As to LIMK2 isoform 3 (UniProt P53671), the log2 fold change was -0.073 (inactive). For LAMP1 (UniProt P11279), the log2 fold change was -0.032 (inactive). The result for MAPK3 (UniProt P27361) reads -0.028 (inactive).

For MRPL35 (UniProt Q9NZE8), the log2 fold change is 0.01 (inactive). In the case of MAN2B2 (UniProt Q9Y2E5), the log2 fold change is 0.012 (inactive). Consider MAST2 (UniProt Q6P0Q8), for which the log2 fold change was -0.022 (inactive). In the case of MGST3 (UniProt O14880), the log2 fold change was -0.025 (inactive). MAPK14 (UniProt Q16539): the log2 fold change was -0.007 (inactive). With LRRC7 (UniProt Q96NW7), the log2 fold change was 0.086 (inactive). In the case of MIF4GD isoform 3 (UniProt A9UHW6), the log2 fold change is -0.004 (inactive). The result for MME (UniProt P08473) reads -0.043 (inactive).

The values above are taken from the supplement of paper PMC10849652.
